This is part of a sample that, as a whole, favours compounds with a hit. Of some 83,000 tested, about 20% had one in any assay.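 Cells were grown in 96-well plates and exposed to the test compound at a single concentration for 48 hours; results are reported as percent growth, with values below 10 considered active.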 Unmarked numbers belong to inactive results. Active and inactive are the calls of the source.
These compounds were tested on HL-60(TB) leukemia (assay: NCI-60 one-dose screen, 48 h (100 = growth as untreated, 0 = no growth, -100 = all killed)). Conditions: 10 µM unless noted.

| Compound | growth |
| --- | --- |
| COc1cc(Nc2cc(O)c3c(=O)cc(-c4ccccc4)oc3c2)cc(OC)c1 | -35.7% (active) |
| C/C(=N\Nc1nc2ccccc2s1)c1ccncn1 | -19.9% (active) |
| O=C1C(Cl)=C(Nc2ccccc2)C(=O)c2ccccc21 | -19.5% (active) |
| N#CC(C#N)=Cc1cc2ccccc2nc1Oc1ccc(C(F)(F)F)cc1 | 78.4% |
| COc1cc(OC)c2sc(-c3ccc(-n4cncc4-c4ccc(OC)c(N)c4)cc3)nc2c1 | 58.4% |
| CN1CCN(C(=O)/C=C/c2ccc([N+](=O)[O-])o2)CC1 | 66.2% |
| COc1ccc(/C=N/Nc2nc3ccccc3s2)cc1 | 84.9% |
| COc1cccc(NCc2nnc(Nc3ccc(Cl)cc3)c3ccccc23)c1 | -27.1% (active) |
| COc1cc2c3c(n(C4CCN(C)CC4)c(=O)c2cc1OC)-c1cc2c(cc1C3=O)OCO2 | 95% |
| O=C1Nc2ccc(Br)cc2/C1=N\N=C/c1cn(Cc2ccccc2)c2ccccc12 | 84.4% |
| O=C(c1ccc2ncc(-c3nc(NC4CC4)ncc3F)n2c1)N1CCOCC1 | -30.3% (active) |
| C=C(C)[C@@H]1CC[C@]2(C)[C@H](CC[C@@H]3[C@@H]([C@@](C)(O)CCC=C(C)C)CC[C@]32C)[C@@]1(C)CCC(=O)N1CCN(C)CC1 | -32.3% [100 µM] (active) |
| CO[C@@]12C=C[C@@]34CCC(=O)N3c3ccccc3[C@@H](O1)C4C2 | 96.9% |
| COc1ccc(/C=C2\N=C(c3ccccc3)N(c3cc(OC)c(OC)cc3C(=O)N3N=C(C)CC3=O)C2=O)cc1 | 107% |
| O=c1[nH]nc(-c2ccccc2)c2sc(NC(=S)Nc3ccc(Cl)cc3)nc12 | 72.6% |
| COc1cc(N=Nc2ccc(N)cc2)c(OC)cc1N=Nc1ccccc1.[Cl][Zn][Cl] | 73.5% |
| O=C1/C(=C\c2ccc(Cl)cc2)CN(C(=O)c2ccccc2)C/C1=C\c1ccc(Cl)cc1 | 58% |
| Cn1c([N+](=O)[O-])cnc1C=C1C(=O)c2ccccc2C1=O | 4.69% (active) |
| COc1cc2c(cc1NC(=O)C(Cl)Cl)-c1ccc(NC(=O)C(Cl)Cl)cc1C2 | -14.5% (active) |
| O=S(=O)(Nc1cccc2cc(OS(=O)(=O)c3ccccc3)ccc12)c1ccccc1 | 41.4% |

| Compound | growth |
| --- | --- |
| N#Cc1c(N)nc2c(c(-c3ccc(Cl)cc3)nn2-c2ccccc2)c1C#N | 98.9% [100 µM] |
| COc1ccc(-c2cc(-c3nnc(SCC(=O)Nc4ccc(/C(C)=N\O)cc4)n3-c3ccccc3)c3cc(OC)ccc3n2)cc1 | 31.8% |
| O=C(Nc1ccc(Cl)c(Cl)c1)NS(=O)(=O)c1cnccc1Oc1ccc(F)cc1 | 54% |
| Cc1[nH]c(N=Nc2ccccc2)nc1N=Nc1ccccc1 | 8.83% (active) |
| COc1ccc(C(=O)c2nc3ccccc3n2CC(=O)c2ccc(F)cc2)cc1 | 79.5% |
| c1ccc2c(c1)Sc1ccccc1S2 | 107% |
| CN1C(=O)NC(Cc2c[nH]c3c(Cl)cccc23)C1=O (stereo not given) | 98.6% |
| Cc1nn(-c2ccc(Br)cc2)c2nc3[nH]c(=O)[nH]c(=O)c3nc12 | 120% |
| O=C1Nc2ccccc2/C1=C\c1c(-c2ccccc2)nc2ccccn12 | -10.7% (active) |
| O=C1OC(/C=C/c2ccccc2)=NC/1=C/c1ccccc1[N+](=O)[O-] | 96.2% |
| CCCCN1CCN(c2ccc3nc(-c4ccc5nc(-c6ccc(OCC)cc6)[nH]c5c4)[nH]c3c2)CC1 | 34.3% |
| COc1ccc(-c2cc(C(=O)Nc3nc4cc(C)c(C)cc4s3)nc3cc(-c4ccccc4)nn23)cc1OC | 98.2% |
| FC(F)(F)c1cc(Nc2ccc3cc(OCCCN4CCOCC4)ccc3n2)ccc1Cl | 29% |
| Cc1ccc(-c2nc(N3CCN(C(=O)Nc4ccc(Cl)c(C(F)(F)F)c4)CC3)c3ccccc3n2)cc1 | 98.9% |
| O=C(N/N=C/c1ccncc1)c1ccc(C(F)(F)F)nc1Nc1cccc(C(F)(F)F)c1 | -16.7% (active) |
| CCCCNC(=O)Oc1ccc(/C(=C(/CC)Cc2ccccc2)c2ccc(OCCCN(C)C)cc2)cc1 | 78% |
| Nc1nc(Nc2ccccc2)c2ncn(Cc3ccc4c(c3)OCO4)c2n1 | 25.1% |
| NC(N)=NS(=O)(=O)c1ccc(Nc2ccc3nnc(-c4ccncc4)n3n2)cc1 | 95% |
| O=C(CN1C(=O)S/C(=C\C(Cl)=C\c2ccccc2)C1=O)NCCCn1ccnc1 | -4.78% (active) |
| O=C(Nc1ccc(Oc2ccc(F)cc2)c(Cl)c1)c1cnccn1 | 21.4% |
